# HepG2 viability: HepG2 cytotoxicity, counter-screen for TGF-b inhibitors; HepG2 CAGA-GFP viability, ATP luminescence, 18 h; Potency, µM (doses to about 46.1 µM), without a hit: at the highest dose activity change, negative = cytotoxicity, hits mostly cytotoxic; 410,000 tested, 0.76% active; AID 588856; also: potency is read from the fitted curve at half-maximal effect
#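 HepG2 CAGA-GFP cells (1000/well, DMEM with 1% FBS) received compound, then TGF-beta at 500 pg/mL final, and were incubated 18 hours at 37 degrees C. Viability was read by CellTiter-Glo luminescence. Media-only wells were set as complete cell-killing and DMSO as no toxicity.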
# TGFb SMAD3 inh: blocks TGF-b signaling; HepG2 CAGA-GFP TGF-b/SMAD3 reporter, GFP fluorescence, 18 h; TGF-beta stimulated, 500 pg/mL final; Potency, µM (highest dose often 46.1 µM), without a hit: top-dose activity, negative = inhibition, usual class: inhibitors; 410,000 tested, 1.2% active; AID 588855; also: potency is read from the fitted curve at half-maximal effect; % is scaled to controls: 0 for no effect and ±100 for the full control effect; nearly all actives have a fitted effect of over 65% in size
#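 HEPG2 CAGA-GFP reporter cells (1000/well, DMEM with 1% FBS) received compounds, then recombinant TGF-beta at 500 pg/mL final for 18 hours at 37 degrees C. Per-cell GFP summed per well was normalised to unstimulated and stimulated DMSO controls before curve fitting.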
# IL-1B inflam inh: inhibitors of inflammasome signaling (IL-1 beta secretion). activity change, % at 57.5 µM. THP-1 LPS/ATP IL-1B secretion, AlphaLISA, 16 h; active compounds read low. 360,000 tested, 4.7% active; in the data active = activity change below about -50%; inconclusive = mostly about -30% to -49%; also: % is scaled to controls: 0 for no effect and ±100 for the full control effect
#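 THP-1 cells pretreated 1 hr with compounds (up to 57.5 uM final), then stimulated with LPS (250 ng/mL final) plus ATP (1.25 mM final); secreted IL-1B measured by AlphaLISA after 16 hr, decreased signal indicating inhibition.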
# TDP1 inh: TDP1 (human) enzyme inhibition; 350,000 tested, 0.28% active; recombinant TDP1, AlphaScreen DNA substrate cleavage; Potency, µM (highest dose often 130 µM), without a hit: at the top dose activity change, negative = inhibition, most hits filed as inhibitors; AID 485290; Q9NUW8; also: potency is read from the fitted curve at half-maximal effect; % is scaled to controls: 0 for no effect and ±100 for the full control effect; nearly all actives have a fitted effect of over 40% in size
# Target sequence (Q9NUW8 whole entry, looked up): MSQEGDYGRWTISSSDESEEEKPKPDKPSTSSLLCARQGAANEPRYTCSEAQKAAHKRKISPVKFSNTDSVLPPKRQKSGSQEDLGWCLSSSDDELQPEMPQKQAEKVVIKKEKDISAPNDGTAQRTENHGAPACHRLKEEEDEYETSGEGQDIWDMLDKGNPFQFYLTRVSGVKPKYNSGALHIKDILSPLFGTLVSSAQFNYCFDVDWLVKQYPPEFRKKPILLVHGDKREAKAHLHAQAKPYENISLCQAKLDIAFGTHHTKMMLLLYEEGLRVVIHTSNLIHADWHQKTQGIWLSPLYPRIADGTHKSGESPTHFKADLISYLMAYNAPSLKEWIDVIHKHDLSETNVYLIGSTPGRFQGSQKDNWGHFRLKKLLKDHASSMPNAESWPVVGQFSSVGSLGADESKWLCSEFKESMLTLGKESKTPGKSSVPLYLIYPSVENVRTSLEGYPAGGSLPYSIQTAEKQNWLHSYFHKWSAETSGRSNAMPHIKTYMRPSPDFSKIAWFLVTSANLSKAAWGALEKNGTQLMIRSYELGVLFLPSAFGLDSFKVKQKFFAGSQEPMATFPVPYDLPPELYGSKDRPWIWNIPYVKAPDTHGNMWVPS
#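 E. coli-derived human Tdp1, 1 nM final. Cpd preinc 15 min RT; substrate 15 nM final, 5 min RT; AS bead mix 10 ug/ml final, 10 min RT. Signal loss = tyrosine-FITC cleavage. No-enzyme wells = max signal.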
# TDP1 cell noCPT: qHTS for Inhibitors of human tyrosyl-DNA phosphodiesterase 1 (TDP1): qHTS in cells in absence of CPT | Potency, µM (doses to about 46.2 µM), for inactives: at the top dose activity change, negative = growth inhibition, hits mostly inhibitors | DT40 Tdp1-/- hTDP1 cells, no CPT, ATP luminescence, 48 h | AID 686978, 2013 | 420,000 tested, 15% active; also: potency is read from the fitted curve at half-maximal effect; % is scaled to controls: 0 for no effect and ±100 for the full control effect; nearly all actives have a fitted effect of over 55% in size
#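 Stably hTDP1-transfected Tdp1-null chicken DT40 cells were treated with library compounds minus camptothecin and grown for at least 48 hr at 37 °C, after which cellular ATP was quantified by luminescence.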
# TDP1 cell CPT: growth inhibition of DT40 Tdp1-/-;hTDP1 cells with camptothecin (screen for TDP1 inhibitors). 420,000 tested, 12% active. Potency, µM (doses to about 46.2 µM), for the others: at the top dose activity change, negative = growth inhibition, most hits filed as inhibitors. AID 686979. chicken DT40 Tdp1-/-;hTDP1 cells + 20 nM CPT, ATP luminescence, 48 h; also: potency is read from the fitted curve at half-maximal effect; % is scaled to controls: 0 for no effect and ±100 for the full control effect; nearly all actives have a fitted effect of over 55% in size
#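 Chicken DT40 Tdp1-/- cells complemented with human TDP1, 400 cells/well, exposed to compounds plus 20 nM camptothecin for at least 48 h at 37 C; viability read as ATP content by CellTiter-Glo luminescence.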
# Starred values were filed as active, the others as inactive; u = inconclusive; x = no result shown; [ ] = dose if it differs, or a comment. Shown are actives, neighbours in structure and some others; about 19% of the full set was active somewhere. Unless noted, calls follow the shape of the dose curve; as a rule, active = well fitted curve in the direction sought with a large enough effect; inconclusive = small, poorly fitted or top-dose-only effect, or another doubt; inactive = no such curve, though single readings can be large; an effect the other way counts as inactive or inconclusive.
SMILES,HepG2 viability,TGFb SMAD3 inh,IL-1B inflam inh,TDP1 inh,TDP1 cell noCPT,TDP1 cell CPT
O=C(O)/C=C/c1cccc(B(O)O)c1,7%,2%,x,7%,14%,-3%
COc1ccc(-n2ncc3c(NCCCOC(C)C)ncnc32)cc1,-15%,0%,x,10%,u,u
CC(C)c1ccc(NC(=O)C2CCN(S(=O)(=O)c3ccc4c(c3)C(C)(C)C(=O)N4C)CC2)cc1,-16%,u,50,x,u,16µM*
CCOC(=O)c1cc(-c2ccccc2)nn1-c1ccccn1,8%,3%,4,-5%,0%,-15%
COc1ccc(NC(=O)c2nc(C)c(C3(C)CC(c4ccccc4)=NO3)s2)cc1 (centres undefined),-19%,-9%,54,5%,5.8µM*,1µM*
CCC(C)(C)NC(=O)CSc1nc(Cc2ccccc2)nc2ccccc12,-1%,-28%,-64*,x,u,u
NS(=O)(=O)c1ccc(CCNc2ncnc3c2c(-c2ccccc2)cn3-c2ccc(F)cc2)cc1,-20%,u,x,0%,u,u
O=C(CN1C(=O)NC2(CCCCC2)C1=O)Nc1ccc2c(c1)OCCCO2,-2%,8%,u,1%,19%,-3%
COc1ccc2nc(C)cc(SCC(=O)N/N=C/c3ccccc3)c2c1,-29%,u,-98*,3%,u,-14%
OCCNc1nc(N2CCCCC2)nc2ccccc12,0%,5%,12,x,-14%,-5%
COc1cc2nc3n(c(=O)c2cc1OC)-c1cc2ccccc2cc1C(=O)NC3Cc1ccccc1 (centres undefined),-18%,-1%,4,x,16µM*,u
O=C(CN1C(=O)CCC1=O)NCC12CC3CC(CC(C3)C1)C2,-20%,27%,u,-2%,26µM*,u
CCc1ccc2oc(C(=O)NCc3ccccc3)cc(=O)c2c1,0%,-20%,x,-4%,u,-14%
COc1ccc(N2CCN(C(=O)CCCCCn3c(=O)[nH]c4ccsc4c3=O)CC2)cc1,0%,-3%,-1,5%,16µM*,u
Nc1ncnc2c1ncn2[C@@H]1O[C@H](COP(=O)(O)O)[C@@H](O)[C@@H]1O,x,x,x,5%[21 µM],x,x
Cc1ccc(NC(=O)Nc2nc3ccc(S(C)(=O)=O)cc3s2)cc1,-17%,u,2,-6%,-5%,3%
COc1cccc(-c2sc3ccccc3c2-c2ccc(OCCN(C)C)cc2)c1,11µM*,u,u,11%,18µM*,u
C#CCOCCOCCOCCNc1nc(N2CCN(C(=O)CCCCCCCCCCNC(=O)[C@@H](CCC(=O)O)n3cc(CCCCCN)nn3)CC2)nc(N2CCN(C(=O)CCCCCCCCCCNC(=O)[C@H](CO)n3cc(CCCSC)nn3)CC2)n1,18%,2%,-56*,6%,-29%,13µM*
CN(CC(=O)NC1CCN(Cc2ccccc2)CC1)S(=O)(=O)c1ccc(Cl)cc1,6%,-2%,4,0%,u,u
Cc1c(NC(=O)/C(C#N)=C\c2cccs2)c(=O)n(-c2ccccc2)n1C,-1%,0%,7,3%,-20%,-16%
COCCNC(=O)Cn1cc(S(=O)(=O)Cc2ccccc2Cl)c2ccccc21,-1%,-10%,x,2%,-12%,-23%
CN(CC(=O)Nc1ccc(S(=O)(=O)N2CCCC2)cc1)Cc1ccc(Cl)cc1,-35%,u,0,6%,u,16µM*
Cc1ccc(NC(=S)Nc2cccc3ccccc23)cc1,2%,-16%,30,5%,-12%,-28%
CNC(C)[C@@H]1CC[C@@H](N)[C@@H](O[C@H]2[C@H](O)[C@@H](O[C@H]3OC[C@](C)(O)[C@H](NC)[C@H]3O)[C@H](N)C[C@@H]2N)O1 (some centres undefined),x,x,x,x,-6%[21.1 µM],-18%[21.1 µM]
CCN(C[C@H]1N[C@@](Cc2ccccc2)(C(=O)OC)[C@H]2C(=O)N(Cc3ccccc3)C(=O)[C@@H]12)S(=O)(=O)c1ccc(C(C)(C)C)cc1,-28%,-10%,0,2%,16µM*,u
SMILES,HepG2 viability,TGFb SMAD3 inh,IL-1B inflam inh,TDP1 inh,TDP1 cell noCPT,TDP1 cell CPT
CCn1cc2nc(SCc3cccc(C)c3)n(CCc3ccccc3)c(=O)c2n1,-74%,u,x,8%,u,23µM*
CS(=O)(=O)Nc1ccc(C(=O)Nc2ccccc2-c2ccccc2)cc1,-17%,-5%,u,x,-6%,-20%
C/C=C/OC(=O)NC(c1ccccc1)[C@]1(C(C)=O)CCOC1=O (some centres undefined),x,x,x,-5%[21 µM],x,x
COc1ccc(C2/C=C\CN(C(=O)OCC3c4ccccc4-c4ccccc43)CC(=O)N2Cc2cccc(F)c2)cc1 (centres undefined),-37%,u,2,1%[56.1 µM],23µM*,u
Cc1cccc(NC(=O)c2cccc(OC(=S)N3CCOCC3)c2)c1,-2%,-9%,17,5%[0.0935 µM],15µM*,u
CC(NC(=O)OC(C)(C)C)C(=O)NC(CCC(=O)OCc1ccccc1)C(N)=O (centres undefined),10%,0%,-8,2%,29µM*,-28%
COc1ccccc1NC(=O)C(=O)/C=C(\O)c1ccccc1,10%,15%,x,-1%,15µM*,15µM*
COc1ccc([C@H]2OCC3C2CO[C@@H]3c2ccc(OC)c(OC)c2)cc1OC (some centres undefined),x,x,x,11%,x,x
Cc1cc(NC(=O)c2cc(-c3ccc(OC(C)C)cc3)nc3ccccc23)no1,-18%,1%,-3,7%,8.2µM*,-61%
CCC(c1nc2ccccc2[nH]1)N(C(=O)C1=NNC(=O)CC1)c1ccccc1 (centres undefined),-16%,-19%,12,x,7%,21%
Cc1ccc2oc(-c3ccc(NC(=O)CCC(=O)O)cc3)nc2c1,-6%,0%,x,x,3%,2%
O=C(O)c1ccccc1O,4%,-4%,19,5%,-5%,6%
COC1C=COC2(C)Oc3c(C)c(O)c4c(O)c(c(CN5CCN(C)CC5)c(O)c4c3C2=O)NC(=O)C(C)=CC=CC(C)C(O)C(C)C(O)C(C)C(OC(C)=O)C1C (centres undefined),8%,-9%,-6,x,21µM*,23µM*
CCOc1ccc2nc(CN3CCN(Cc4ccsc4)C(CCO)C3)ccc2c1 (centres undefined),-22%,u,-6,0%,18µM*,u
CCC1CN(CCNC(=O)c2cccc(N3CCCC3=O)c2)Cc2cc(OC)ccc2O1 (centres undefined),x,x,x,x,-16%,-6%[9.04 µM]
Cc1cc(C)cc(N(CCC#N)C(=O)CSC2=Nc3ccccc3C3CC=NN23)c1 (centres undefined),-5%,u,-91*,0%,u,21µM*
Cc1cc(N2CCN(C(=O)c3cccs3)CC2)c(F)cc1[N+](=O)[O-],-33%,u,-5,x,5.2µM*,10µM*
COc1ccc(-c2cc3c(=O)n(CC(=O)NCCCN4CCC(Cc5ccccc5)CC4)ncn3n2)cc1,-13%,-7%,-14,3%,u,u

# Screening results from PubChem.
